Nrf2 ARE act = activates Nrf2 signaling. hit rate 0.31% among 410,000. AREc32 ARE-luciferase reporter (MCF7-derived line), luminescence, 24 h. AID 624171. Potency, µM (top dose mostly 46.1 µM), inactives show at the highest dose activation, most hits filed as activators; also: potency is read from the fitted curve at half-maximal effect; % of control where 0% means no effect; nearly all actives have a fitted effect of over 65% in size
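ARE activation measured as luciferase luminescence (Steady-Glo, 30 min RT) in AREc32_Fluc cells after 24 hr compound exposure at 37 deg C, 5% CO2; cells seeded overnight at 1000/well in OPTI-MEM, 5% FBS.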
Nrf2 block = Nrf2 pathway inhibition. hit rate 2.1% among 360,000. Potency, µM (series often up to 46 µM), without a hit: at the highest dose activity change, negative = inhibition, usual class: inhibitors. A549 ARE-Fluc reporter, luciferase luminescence, 18-24 h. AID 504444; also: potency is read from the fitted curve at half-maximal effect; % is scaled to controls: 0 for no effect and ±100 for the full control effect; nearly all actives have a fitted effect of over 60% in size
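Quantitative HTS in A549 cells stably bearing an antioxidant response element-firefly luciferase construct. Inhibition of Nrf2-driven transcription was scored by luminescence after 18-24 h of compound exposure at 37 °C.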
mIDH1 inhibitor = inhibitors of human mutant IDH1 R132H; AID 602179; Potency, µM (highest dose often 76.6 µM), for inactives: at the highest dose activity change, negative = inhibition, most hits filed as inhibitors; IDH1-R132H enzyme, NADPH consumption, diaphorase/resazurin fluorescence; hit rate 0.093% among 390,000; also: potency is read from the fitted curve at half-maximal effect; % is scaled to controls: 0 for no effect and ±100 for the full control effect; nearly all actives have a fitted effect of over 65% in size
Target sequence (O75874 whole entry R132H, stated change not applied): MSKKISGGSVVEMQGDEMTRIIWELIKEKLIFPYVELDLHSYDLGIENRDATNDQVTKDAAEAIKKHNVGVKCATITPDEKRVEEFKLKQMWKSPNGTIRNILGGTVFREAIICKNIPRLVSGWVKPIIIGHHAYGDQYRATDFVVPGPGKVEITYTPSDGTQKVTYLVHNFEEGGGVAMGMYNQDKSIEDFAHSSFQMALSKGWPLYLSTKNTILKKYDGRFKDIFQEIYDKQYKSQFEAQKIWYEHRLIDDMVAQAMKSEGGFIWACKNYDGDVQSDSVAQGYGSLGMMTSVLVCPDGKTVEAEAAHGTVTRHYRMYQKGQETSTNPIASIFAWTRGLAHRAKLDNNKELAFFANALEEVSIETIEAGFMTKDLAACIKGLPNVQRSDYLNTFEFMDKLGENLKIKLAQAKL
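IDH1-R132H (0.5 ug/mL dispensed) in pH 7.5 Tris buffer was preincubated 30 min with compound, then given a substrate mix of 0.016 mM NADPH and 2 mM alpha-KG for 80 min at room temperature; remaining NADPH was read by diaphorase/resazurin fluorescence.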
ALOX12 inh = blocks human arachidonate 12S-lipoxygenase. P18054. purified 12hLO, xylenol orange hydroperoxide absorbance. Potency, µM (highest dose often 108 µM), for inactives: at the highest dose activity change, negative = inhibition, hits mostly inhibitors. hit rate 1.1% among 580,000. AID 1671190; also: potency is read from the fitted curve at half-maximal effect; % is scaled to controls: 0 for no effect and ±100 for the full control effect
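Purified human 12hLO (150 nM final) in 25 mM Hepes, 0.01% Triton X-100, pH 7.0 was preincubated 15 min at room temperature with compound. Then 40 uM arachidonic acid was added, 30 min. Hydroperoxide was read by Fe-XO absorbance ratio 573/405 nm.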
A549 viability = kills or reduces viability of A549 cells in Nrf2 counter-screen; A549 ARE-Fluc cells, CellTiter-Fluor viability, 18-24 h; hit rate 0.16% among 390,000; Potency, µM (highest dose often 46 µM), inactives show top-dose activity change, negative = cytotoxicity, actives largely listed as inhibitors; also: potency is read from the fitted curve at half-maximal effect; % is scaled to controls: 0 for no effect and ±100 for the full control effect
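A549 ARE-Fluc cells in 5% FBS OPTI-MEM, 5000 cells/well, rested 2 h then exposed to compounds in concentration-response for 18-24 h at 37 °C. Viability by CellTiter-Fluor fluorescence (Ex 405/Em 525) after 30 min; luciferase luminescence (BugLite, 15 min, RT) read afterwards.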
LDHA block = blocks human lactate dehydrogenase A; activity change, % (values are at about 110 or 230 µM); AID 1347041; P00338; purified LDHA, NADH/diaphorase-resazurin fluorescence; active compounds read low; hit rate 0.15% among 480,000; in the data active = activity change below about -30%; inconclusive = mostly about -25% to -30%;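 also: plate controls were DMSO wells for no effect and wells without enzyme for full effect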
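Human LDH5 at 2 nM final in Tris HCl pH 7.4 with 0.06 mM NADH and 0.2 mM pyruvate, reacted 5 minutes at room temperature. Remaining NADH coupled via diaphorase/resazurin; resorufin fluorescence read at 0 and 20 minutes, normalized to enzyme-free and DMSO wells.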
* hit, by the source's call; i = inactive; ? = inconclusive; / = no result shown; ! = not active in a repeat; [ ] = another dose, or the depositor's remark. An excerpt weighted towards active compounds, which were near 2.7% of everything screened. Unless noted, calls follow the shape of the dose curve; as a rule, active = well fitted curve in the direction sought with a large enough effect; inconclusive = small, poorly fitted or top-dose-only effect, or another doubt; inactive = no such curve, though single readings can be large; an effect the other way counts as inactive or inconclusive.

SMILES	Nrf2 ARE act	Nrf2 block	mIDH1 inhibitor	ALOX12 inh	A549 viability	LDHA block
COc1ccccc1NC(C)=[N+](C)CCNS(=O)(=O)c1ccc(Cl)cc1	-0.2%	-14.5%	-3.0%	?	-1.1%	-73.7*
CCN1C(=O)[C@@H]2[C@@H](c3ccc(SC4CCCCC4)cc3)N3CCCC[C@@]3(C(=O)OC)[C@@H]2C1=O	0.1%	?	-10.5%	39.8µM*	-3.1%	8.3
Cc1ccc(C(=O)CSC2=C(C#N)C(c3ccco3)CC(=O)N2)c(C)c1 (stereo not drawn)	6.3%	-14.6%	7.3%	50.1µM*	-4.6%	1.5
Cc1ccc2c(CN3C(=O)c4ccccc4S3(=O)=O)cc(=O)oc2c1	/	/	/	?	/	9.0
NC(=O)COC(=O)c1cc(-c2cccs2)nc2ccccc12	/	/	/	?	/	-7.8
Cc1nc2sc(C(=O)OCC(=O)Nc3cc(C(F)(F)F)ccc3Cl)c(C)c2c(=O)[nH]1	/	/	/	3.2%	/	8.0
CN(C)C1(CNC(=S)NCc2ccc(F)cc2)CCCCC1	/	/	/	32.3%	/	-3.8
Nc1c(C(=O)c2ccc(Cl)cc2)oc2ccccc12	21.5%	-4.6%	5.9%	-11.2%	-6.8%	-0.4
COC(=O)c1sc(=S)n(-c2ccc(Br)cc2)c1N	/	/	/	11.2µM*	/	4.7
O=C1N[C@H](CC(=O)N2CCC(Cc3ccccc3)CC2)C(=O)Nc2ccccc21	/	/	/	16.9%	/	/
COc1ccc(Nc2nc(N3CCCC3)c3ccccc3n2)cc1	-2.3%	?	-1.0%	?	-16.5%	-1.4
COc1ccccc1Nc1cnc2ccc(-c3ccc(F)cc3)nn12	/	/	/	17.0%[176 µM]	/	/
Cc1csc2ncnc(N3CCN(S(=O)(=O)c4cccc(C(F)(F)F)c4)CC3)c12	-0.9%	5.17µM*	6.0%	-4.3%	-21.0%	-2.8
Cc1ccc(C)c(NC(=O)COc2coc(CN3CCc4ccccc4C3)cc2=O)c1	-0.7%	10.3µM*	-5.4%	-8.2%	-5.4%	-6.7
COc1ccccc1C(O)c1nc(C(=O)Nc2ccc(F)cc2)cs1 (stereo not drawn)	/	/	/	8.7%	/	/
Cc1cccnc1Nc1nc(-c2ccccn2)cs1	27.3%	?	7.0%	i	?	-0.5
CCOC(=O)C1=C(C)OC(N)=C(C#N)C1c1ccccc1 (stereo not drawn)	-0.3%	-0.9%	0.7%	-18.1%	-3.7%	1.4
CC(=O)N1C(=O)/C(=C2\SC(=S)N(NS(=O)(=O)c3ccc(C)cc3)C2=O)c2ccccc21	0.1%	-3.0%	-2.2%	44.7µM*	-9.3%	0.4
CC(Oc1ccc2ccc(=O)oc2c1)C(=O)NC(N)=O (stereo not drawn)	/	/	/	-26.1%	/	-1.4
Cc1ccc(/C=C/C(=O)c2cc(Br)ccc2OC(=O)c2ccco2)cc1	24.1%	4.3%	4.1%	?	-5.4%	-3.7
O=C(Nc1ccccc1N1CCCC1)c1ccc([N+](=O)[O-])o1	?	16.4µM*	-10.6%	?	?	4.0
C=CCOc1ccc(/C=C2/C(=O)ON=C2C)cc1OC	-0.1%	29.0%	0.0%	17.8µM*	-3.3%	-7.3
COc1ccc(CN2CCN(C(C)=O)CC2)cc1OC1CCN(C(=O)c2ccc3ccccc3n2)CC1	/	/	/	28.2µM*	/	/
CN1CCN(c2ccnc(-c3cccnc3)n2)CC1	/	/	/	-14.0%	/	/
CCc1nc(NCCN(C)C)c(C#N)c2c1CCCC2	/	/	/	-22.6%	/	0.6
SMILES	Nrf2 ARE act	Nrf2 block	mIDH1 inhibitor	ALOX12 inh	A549 viability	LDHA block
COc1ccccc1CNC(=O)[C@H](C)N1C(=O)N2CCc3c([nH]c4ccccc34)[C@@]2(C)C1=O	5.6%	23.1µM*	1.2%	3.4%	?	-3.9
Cc1ccc2oc(=O)c(/C=C(\O)C(C)(C)C)nc2c1	?	-24.7%	7.5%	-11.4%	0.0%	3.1
CCN(CC)CCCNC(=O)c1cc(-c2ccc(OC)cc2)nc2ccccc12	/	/	/	6.31µM*	/	5.2
Fc1ccc(/C=N/Nc2ccc(Cl)c(Cl)c2)cc1F	/	/	/	5.01µM*	/	11.3
CCN(C(=O)COC(=O)c1ccc2ccccc2c1)c1c(N)n(Cc2ccccc2)c(=O)[nH]c1=O	-1.9%	23.1µM*	0.6%	-3.0%	?	-9.5
O=C(O)CCC(=O)OCCc1ccccc1	/	/	/	-19.3%	/	1.3
Oc1ccccc1-c1cc(-c2ccco2)[nH]n1	?	?	23.0%	20µM*	-17.7%	13.3
O=C(Nc1ccc(N2CCN(Cc3ccccc3F)CC2)cc1)c1ccc([N+](=O)[O-])o1	?	23.1µM*	6.0%	-10.8%	16.4µM*	-2.1
O=C(Nc1ccc2[nH]c(=O)[nH]c2c1)c1ccc([N+](=O)[O-])o1	12.6µM*	18.3%	0.5%	-9.8%	-1.3%	5.4
CCN(CC)S(=O)(=O)c1ccc(NC(=O)Nc2cccc(C(F)(F)F)c2)cc1	2.4%	20.6µM*	-0.5%	?	?	1.3
CC(=O)C1=C(O)C(=O)NC1c1ccc(Br)cc1 (stereo not drawn)	/	/	/	32.8%	/	5.6
Cc1cc(C)c2c(N)c(C(=O)c3ccc(Br)cc3)oc2n1	1.78µM*	16.9%	0.0%	?	1.2%	-8.7
CN(Cc1ccc(N2CCCCC2)cc1)C(=O)CCC[C@H]1NC[C@@H]2C[C@H]1CN(Cc1ccccc1)C2	/	/	/	7.94µM*	/	/
Cc1cccc(CNc2ccnc(-c3ccc(N(C)C)cc3)n2)c1	/	/	/	-30.4%	/	/
COc1ccc(C)cc1C(=O)N1CCc2onc(-c3ccccc3F)c2C1	/	/	/	0.4%	/	/
CCOC(=O)C1=C(CSCc2ccccc2)NC(=O)NC1c1cc(C)ccc1C (stereo not drawn)	0.4%	18.4µM*	3.1%	?	?	-1.8
S=c1[nH]nc(-c2cccnc2)n1C1CCCCC1	-0.1%	3.6%	0.9%	-17.5%	-1.0%	0.0
COc1ccccc1Nc1nc2ccccc2nc1NS(=O)(=O)c1cccc2nsnc12	/	/	/	7.3%	/	6.7
Nc1ccc(C(=O)N2CCN(S(=O)(=O)c3ccc4c(c3)OCCCO4)CC2)cc1[N+](=O)[O-]	0.7%	25.9µM*	0.6%	-9.1%	?	-0.5
CN(C)c1ccc2nc3ccc(=O)cc-3sc2c1	-4.3%	/	25.1%	?	/	16.3
O=C(/C=C/c1ccco1)Nc1ccc(-c2nc3ccccc3[nH]2)cc1	?	-4.5%	2.7%	-20.9%	23.1µM*	-7.7
CN(/C=C/C(=O)C(F)(F)F)c1ccccc1C(=O)O	/	/	/	?	/	6.3
COc1ccc(NC(=O)/C(Cl)=C(/Cl)S(=O)Cc2ccccc2Cl)cn1 (stereo not drawn)	-2.9%	-134.8%	-2.3%	/	14.6µM*	-6.3
CCN(CC)S(=O)(=O)c1cccc(NC(=O)Cc2ccc(Cl)cc2Cl)c1	/	/	/	-11.1%	/	6.2
Cc1nc2cc(NC(=O)c3ccc(S(=O)(=O)N(C)c4ccccc4)cc3)ccc2o1	3.2%	8.2µM*	-5.8%	?	-19.1%	-1.7
COc1ccc(NC(=O)COc2cccc3c2OC(C)(C)C3)cc1OC	0.9%	18.4µM*	-7.1%	1.7%	-10.1%	-1.4
Cn1c(SCC(=O)c2cc3cc(Cl)ccc3o2)nnc1-c1cccnc1	/	/	/	28.2µM*	/	-0.4
COc1ccc(CCn2c(C)cc(C(=O)CSc3nc(N)cc(=O)[nH]3)c2C)cc1	0.9%	18.4µM*	1.5%	-5.4%	-4.5%[1.84 µM]	-2.2
